This note sets out measurements from PubChem BioAssay (Tox21).

The source made the active and inactive calls. Calls come from the whole dose curve; as a rule, active = well fitted curve in the direction sought with a large enough effect in the repeat runs; inconclusive = weak or mixed curves; inactive = flat fitted curve, though single readings scatter.

The experiment in a line: qHTS assay to test for compound auto fluorescence at 535 nm (green) in HepG2 cell free culture (AID 720686). The note with it: Cell-free medium, green autofluorescence 485/535 nm; series mostly up to 91.3 µM. An excerpt: U.S. Tox21 Program National Center for Advancing Translational Sciences [NCATS] NIH Chemical Genomics Center [NCGC] U.S. Environmental Protection Agency [EPA] National Institutes of Environmental Health Sciences [NIEHS] National Toxicology Program [NTP] U.S. Food and Drug Administration [FDA] Tox21 Assay Overview: Compound auto fluorescence often interferes with screening of the compound library against various biological targets and signaling pathways. Some of these compounds may have fluorophoric properties. Such properties may interfere with the assay outputs resulting in false positives and/or negatives. To decrease such complications and ensure the compound activities are relevant in terms of biological response, the Tox21 10K compound library was screened for auto fluorescence. From the fluorophores used as reporter signals in our screening assays, the auto fluorescence equivalencies of compounds against three fluorophores have been evaluated: Triamterene, Fluorescein and Rose Bengal sodium for blue, green and red fluorescence, respectively. The fluorescence intensities were measured using Excitation/Emission wavelengths at 405/460nm, 485/535nm and 540/590nm for blue, green and red labels, respectively. This assay includes the green fluorescence data.
Tox21 Assay Protocol Summary: 5 uL of culture medium (MEM containing 10% FBS) per well was dispensed into black wall/clear bottom 1536-well plates using a Multidrop Combi Dispenser (ThermoFisher Scientific, Waltham, MA). After 23 nL compound or DMSO vehicle was transferred into assay plate by a pintool work station (Kalypsys, San Diego, CA), fluorescence intensities in the assay plates were measured by an Envision (PerkinElmer, Shelton, CT) plate reader using three labels for measuring blue, green and red fluorescence at […] 460, 535 and 590nm respectively.
(In general: qHTS replaces the single test concentration by a dilution series.)
As for `O=[N+]([O-])c1ccc(Nc2ccccc2)cc1`, the call was inactive.

`c1ccc2c(c1)Nc1ccccc1S2`: the compound was called inactive. With `O=NN1CCOCC1`, the call was inactive.

Regarding `CC[n+]1c(-c2ccccc2)c2cc(N)ccc2c2ccc(N)cc21`, the compound was called inactive. The entry for `CNC(=O)Oc1cccc2c1OC(C)(C)C2` is “inactive”; for `CC1(C)Cc2cccc(O)c2O1` it is “inactive”. Turning to `COP(=S)(OC)Oc1ccc(S(=O)(=O)N(C)C)cc1`, the compound was classed as inactive. Turning to `Oc1ccc(Cl)cc1Cl`, the outcome was inactive.

`C[C@]12CCC(=O)C=C1CC[C@@H]1[C@@H]2CC[C@@]2(C)[C@H]1CC[C@]2(C)O`: the outcome was inactive. The entry for `CC(C)(C#N)N=NC(C)(C)C#N` is “inactive”; for `Oc1ccc(Cl)cc1Cc1ccccc1` it is “inactive”.

As to `COP(=S)(OC)SCn1nnc2ccccc2c1=O`, the outcome was inactive.

As for `ClC(Cl)=C(Cl)C(Cl)=C(Cl)Cl`, the compound was called inactive. Consider `CCC[CH2][Sn]([Cl])([Cl])[CH2]CCC`, for which the compound was classed as inactive. The entry for `C=C(C)C#N` is “inactive”; for `[Cl-].[Cl-].[Cl-].[Fe+3]` it is “inactive”; for `CC(C)(O)C#N` it is “inactive”. The entry for `CCCCC(C#N)(Cn1cncn1)c1ccc(Cl)cc1` (stereo not given) is “inactive”; for `N#Cc1cccnc1` it is “inactive”; for `CC1CC(=O)O1` (stereo not given) it is “inactive”. The value for `O=C1Nc2ccc(Cl)cc2C(c2ccccc2)=NC1O` (stereo not given) was “inactive”; that for `CC(C)(O)C(=O)Nc1ccc([N+](=O)[O-])c(C(F)(F)F)c1` was “inactive”; that for `O=C1CCCO1` was “inactive”. `O=C1C(Cl)=C(Cl)C(=O)c2ccccc21`: the result was inactive. For `CS(=O)(=O)NC(=O)c1cc(Oc2ccc(C(F)(F)F)cc2Cl)ccc1[N+](=O)[O-]`, the call was inactive. The value for `Clc1ccc(C(Cl)(Cl)Cl)cc1` was “inactive”; that for `CCOP(=S)(OCC)SCn1c(=O)oc2cc(Cl)ccc21` was “inactive”. For the compound `Cl`, the call was inactive.

For the compound `Cc1ccc([N+](=O)[O-])cc1`, the compound was classed as inactive.

In the case of `CCCCSP(=O)(SCCCC)SCCCC`, the compound was classed as inactive. The value for `Cc1ccc(N=CN(C)C=Nc2ccc(C)cc2C)c(C)c1` was “inactive”; that for `CC1=C(C(=O)Nc2ccccc2)SCCO1` was “inactive”; that for `CCCCCCCCCCCCCl` was “inactive”.

Consider `ClCC(Cl)CCl`, for which the result was inactive. Regarding `O=S(=O)(O)C(F)(F)C(F)(F)C(F)(F)C(F)(F)C(F)(F)C(F)(F)C(F)(F)C(F)(F)F`, the compound was called inactive. As for `CCCCCCCC[N+](C)(CCCCCCCC)CCCCCCCC`, the compound was called inactive. The entry for `CCOC(=O)c1ccccc1N` is “inactive”; for `COc1ccc(C=O)cc1OC` it is “inactive”.

On to `C[N+](C)(C)C`, for which the outcome was inactive.

On to `[CH3][Sn]([Cl])([Cl])[Cl]`, for which the outcome was inactive.
